This is a sample that favours compounds with a hit; in the whole collection about 4.6% have one here.
Cav32 inh = inhibitors of human Cav3.2 T-type calcium channel | actives 4% (n = 100,000) | B-score at 10 µM | O95180 | AID 449739 | Cav3.2-expressing cells, Fluo-4 calcium fluorescence FDSS; stronger effect = lower value;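 active = single-dose well whose peak fluorescence ratio is a statistical outlier from its plate by either plate-standardised score or position-corrected B-score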
sEH act = soluble epoxide hydrolase (human) activation. P34913. purified human sEH enzymatic activity, activator screen. activation, % at 2 µM. actives 0.04% (n = 91,000); in the data active = activation above about 37%
Target sequence (P34913 whole entry, looked up): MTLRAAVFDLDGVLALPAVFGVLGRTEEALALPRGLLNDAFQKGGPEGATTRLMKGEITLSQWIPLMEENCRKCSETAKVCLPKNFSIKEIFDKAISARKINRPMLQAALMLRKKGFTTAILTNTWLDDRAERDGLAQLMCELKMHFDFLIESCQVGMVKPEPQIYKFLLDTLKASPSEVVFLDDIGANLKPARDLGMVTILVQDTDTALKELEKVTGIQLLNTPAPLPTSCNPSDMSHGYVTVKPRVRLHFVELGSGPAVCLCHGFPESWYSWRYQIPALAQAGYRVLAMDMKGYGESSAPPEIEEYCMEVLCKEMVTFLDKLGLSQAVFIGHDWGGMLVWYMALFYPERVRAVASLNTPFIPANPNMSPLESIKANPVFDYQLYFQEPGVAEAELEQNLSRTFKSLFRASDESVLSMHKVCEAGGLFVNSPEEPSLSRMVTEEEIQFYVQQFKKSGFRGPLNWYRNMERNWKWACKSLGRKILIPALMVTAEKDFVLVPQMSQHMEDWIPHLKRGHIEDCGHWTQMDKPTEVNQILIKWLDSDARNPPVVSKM
sEH inh = soluble epoxide hydrolase (human) inhibition; P34913; recombinant human sEH enzymatic activity assay; inhibition, % at 2 µM; actives 0.34% (n = 91,000); in the data active = inhibition above about 80%
NFkB transloc pot = enhances IL-1B driven NFkB nuclear translocation. HUVEC IL-1B NFkB p65 nuclear translocation imaging. activation, % at 2 µM. actives 0.3% (n = 94,000);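 active = activation above 40%, about the mean plus 3 SD, also judged a hit on visual image review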;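 also: percent activation is computed from the nuclear over cytoplasmic p65 intensity ratio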
IL1B NFkB inh = blocks IL-1B driven NFkB nuclear translocation in HUVEC cells. AID 796. inhibition, % at 2 µM. actives 0.43% (n = 94,000). HUVEC IL-1B NFkB p65 nuclear translocation imaging;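 active = inhibition above about 30% together with a positive call from visual inspection of the well image, limit read from the data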;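 also: nuclear over cytoplasmic p65 intensity ratio measured by imaging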
IL1B cytotox = toxic to HUVEC cells under IL-1B stimulation | HUVEC cell count loss, Hoechst imaging, IL-1B stimulated | cell count reduction, % at 2 µM | actives 0.41% (n = 94,000);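 active = cell count reduction more than 3 SD above the screen-wide mean, cut at about 70% in these data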
A number is an active result; - = inactive; . = no result shown.

SMILES	Cav32 inh	sEH act	sEH inh	NFkB transloc pot	IL1B NFkB inh	IL1B cytotox
CC(C)c1ccc(NC(=S)NCc2cccs2)cc1	-6.29	-	-	-	-	-
COc1ccc(CNC(=O)c2nnn(Cc3ccc(OC)cc3)c2N)cc1	-5.24	-	-	-	-	-
COC(=O)c1ccc(OCc2nc(N)nc(N3CCOCC3)n2)cc1	-	.	.	.	.	.
CN(CCNC(=O)c1cn(C)c2ccc(S(=O)(=O)N(C)C)cc2c1=O)CCc1ccccc1	-	.	.	.	.	.
Cc1ccc(C2CC(C(F)(F)F)n3ncc(C(N)=O)c3N2)cc1 (centres undefined)	-	-	-	-	-	-
Cn1c(=O)oc2cc(S(=O)(=O)N3CCCC(C(=O)NCCN4CCOCC4)C3)ccc21 (centres undefined)	.	-	-	-	-	-
O=C(c1ccco1)N1c2ccccc2Sc2ccccc21	-4.7	-	-	-	-	-
CCn1ncc(/C=N\NC(=O)c2ccc3c(c2)c(C)c(C)n3Cc2ccccc2)c1C	-5.7	-	-	-	-	-
O=S(=O)(/C=C/c1ccccc1)Nc1ccc2c(c1)OCO2	-7.4	-	-	-	-	-
CC(C)CCNC(=O)C(c1ccco1)N(CC1CCCO1)C(=O)Cn1nnc2ccccc21 (centres undefined)	-	-	-	-	-	-
CCS(=O)(=O)Nc1ccc(C2=NN(C(=O)c3ccco3)C(c3ccc(C)cc3)C2)cc1 (centres undefined)	-	-	-	-	-	-
CCc1ccc(C2CC(=O)NC(SCC(=O)OC(C)C)=C2C#N)cc1 (centres undefined)	-8.4	-	-	-	-	-
CCc1ccccc1N(CC)C(=O)CCc1nc(-c2ccc(C)cc2)no1	-	-	-	-	-	-
O=C(c1nc2nc(-c3ccccc3)cc(C(F)(F)F)n2n1)N1CCCCC1	-	-	-	-	-	-
CC(=O)c1ccc(N2CCN(C(=O)C3(S(=O)(=O)c4ccc(Cl)cc4)CC3)CC2)cc1	-	-	-	-	-	-
O=C(Nc1nc(=S)ss1)c1ccc(Cl)cc1Cl	-10.8	-	-	-	-	-
CCN(CC)CCN1C(=O)c2ccccc2NC1c1cccc(F)c1 (centres undefined)	-	-	-	-	-	-
COc1cccc(C(=O)Nc2ccc(S(=O)(=O)Nc3onc(C)c3C)cc2)c1	-	-	-	-	-	-
CCC(C)NC(=O)Cc1cn(C)c2ccccc12 (centres undefined)	-	-	-	-	-	-
Cn1c(CSc2nnc(SCc3ccccc3)s2)nc2ccccc21	-4.3	.	.	-	-	-
N#Cc1nc(Cc2ccccc2)oc1NCc1ccccc1	-5.4	-	-	-	-	-
CCC(=O)Nc1nonc1-c1nc2ccccc2n1CC(C)C	-	.	.	.	.	.
CCOC(=O)c1c(NC(=O)CSc2nnc(Cc3ccccc3)o2)sc(C)c1C	-4.5	-	-	-	-	-
Cc1occc1-c1nnc(SCC(=O)NCCc2ccccc2)n1Cc1ccccc1	-4.96	-	-	-	-	-
Cc1occc1-c1nnc(SCC(=O)Nc2ccccc2)n1CCc1ccccc1	-	-	-	-	-	-
SMILES	Cav32 inh	sEH act	sEH inh	NFkB transloc pot	IL1B NFkB inh	IL1B cytotox
Fc1ccc(Cn2c(SCc3ccc(F)c(C(F)(F)F)c3)nnc2C(F)(F)F)cc1	-	-	-	-	-	-
O=P(COCCOCP(=O)(c1ccccc1)c1ccccc1)(c1ccccc1)c1ccccc1	-	-	-	-	-	-
O=Nc1c(O)n(Cc2cccc(Cl)c2)c2ccccc12	-4.4	-	-	-	-	-
O=C(c1cc(NC(=O)C23CC4CC(CC(C4)C2)C3)cc(NC(=O)C23CC4CC(CC(C4)C2)C3)c1)N1CCCCC1	-8	-	-	-	-	-
COc1ccc(-c2nnc3c4ccccc4c(C)nn23)cc1	-	-	-	-	-	-
COc1cc(COc2ccc3c(C)c(Cc4ccccc4)c(=O)oc3c2)cc(OC)c1OC	.	-	-	-	-	-
O=C(NCC1CCCO1)NC1CCCCC1 (centres undefined)	-	-	-	-	-	94.0
CN(c1ccc(S(=O)(=O)N2CCOCC2)cn1)C1CCCCC1	-	-	-	.	.	.
O=C(c1cc2nc(-c3cccs3)cc(C(F)(F)F)n2n1)N1CCCc2ccccc21	-4.81	-	-	.	.	.
